Most compounds without a hit are left out; they make up all but 6.1% or so of the library.
HepG2 tox: HepG2 cytotoxicity, counter-screen for TGF-b inhibitors | Potency, µM (series often up to 46.1 µM), inactives show at the highest dose activity change, negative = cytotoxicity, most hits filed as cytotoxic | actives 0.76% (n = 410,000) | HepG2 CAGA-GFP viability, ATP luminescence, 18 h
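CellTiter-Glo luminescence gave cytotoxicity after 18 hours at 37 degrees C. The cells were HepG2 CAGA-GFP in 1% FBS DMEM, stimulated with 500 pg/mL TGF-beta after compound addition. %Activity was normalised to no-cell wells (complete cell-killing) and DMSO (no toxicity), and curves were fitted and classified.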
TGFb SMAD3 inh: TGF-b pathway inhibition; HepG2 CAGA-GFP TGF-b/SMAD3 reporter, GFP fluorescence, 18 h; TGF-beta stimulated, 500 pg/mL final; Potency, µM (series often up to 46.1 µM), for the others: at the top dose activity, negative = inhibition, usual class: inhibitors; actives 1.2% (n = 410,000); further: on the % scale 0 is the no-effect control and ±100 the full control effect; nearly all actives have a fitted effect of over 65% in size
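HEPG2 CAGA-GFP, 1000 cells/well; 2 h settle, 37 C; cpd via pin tool; TGF-b 500 pg/mL final; 18 h, 37 C; GFP imaging ex488/em500-530; %Activity normalised to -TGF-b and +DMSO controls; CRC fit, curve class.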
ATXN viability: reduces viability in counter-screen for ATXN expression inhibitors; Potency, µM (series often up to 56.7 µM), actives largely listed as cytotoxic; actives 0.49% (n = 400,000); S2 cells (HEK-293 line with an ATXN2-luciferase reporter) viability, CellTiter-Fluor protease fluorescence, 24 h; further: nearly all actives have a fitted effect of over 40% in size
ATXN2 expr inh: ATXN2 expression inhibition. HEK-293 ATXN2-luciferase reporter, luminescence, 24 h. Potency, µM (series often up to 57 µM), for inactives: top-dose activity change, negative = inhibition, most hits filed as inhibitors. actives 0.72% (n = 360,000). AID 1745845; further: on the % scale 0 is the no-effect control and ±100 the full control effect; nearly all actives have a fitted effect of over 55% in size
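qHTS (up to 57 uM final) was run with 24 h compound exposure of reporter cells at 37 °C. Each well was multiplexed: SteadyGlo luminescence measured ATXN2-luciferase expression after a fluorogenic Gly-Phe-AFC viability readout (25 uM final).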
RORg inh: inhibitors of mouse ROR gamma transcriptional activity; P51450; Drosophila S2 Gal4-RORgamma UAS-luciferase reporter, 20 h; Potency, µM (titrated, usually from 53.6 µM), for the others: at the top dose activity change, negative = inhibition, actives largely listed as inhibitors; actives 5.4% (n = 310,000); AID 2551; further: on the % scale 0 is the no-effect control and ±100 the full control effect; nearly all actives have a fitted effect of over 60% in size
Target sequence (P51450 whole entry, looked up, the tested form may be a part): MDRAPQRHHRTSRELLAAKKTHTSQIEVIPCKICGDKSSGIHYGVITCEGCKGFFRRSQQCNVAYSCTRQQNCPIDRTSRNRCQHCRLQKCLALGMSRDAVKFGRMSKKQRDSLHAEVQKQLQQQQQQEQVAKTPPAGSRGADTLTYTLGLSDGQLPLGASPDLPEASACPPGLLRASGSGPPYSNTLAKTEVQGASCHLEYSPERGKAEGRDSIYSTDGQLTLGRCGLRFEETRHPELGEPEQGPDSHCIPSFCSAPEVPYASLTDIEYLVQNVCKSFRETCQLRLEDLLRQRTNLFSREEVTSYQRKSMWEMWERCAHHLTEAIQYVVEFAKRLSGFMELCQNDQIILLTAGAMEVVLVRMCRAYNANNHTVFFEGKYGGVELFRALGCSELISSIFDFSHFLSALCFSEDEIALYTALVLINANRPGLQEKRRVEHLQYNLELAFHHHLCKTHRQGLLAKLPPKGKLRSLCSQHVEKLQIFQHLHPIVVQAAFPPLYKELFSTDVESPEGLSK
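Compounds are pin-transferred onto Drosophila Schneider cells expressing a copper-inducible Gal4–ROR gamma transactivation domain fusion. After 1 hr, copper sulfate is added to 700 uM final; luciferase is read 20 hr later.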
VP16 counter: Gal4-VP16 reporter inhibition counter-screen; Drosophila S2 Gal4-VP16 UAS-luciferase, luminescence, 20 h; Potency, µM (doses to about 53.6 µM), for inactives: at the highest dose activity, negative = inhibition, actives largely listed as inhibitors; actives 3.5% (n = 310,000);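 further: Gal4-VP16 expression switched on by copper sulfate through the metallothionein promoter; on the % scale 0 is the no-effect control and ±100 the full control effect; nearly all actives have a fitted effect of over 50% in size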
Starred values were filed as active, the others as inactive; i = inactive; u = inconclusive; x = not tested or not shown; [ ] = remark or other dose. The call rests on the fitted dose curve; in most records, active means well fitted curve in the direction sought with a large enough effect; inconclusive means small, poorly fitted or top-dose-only effect, or another doubt; inactive means no such curve, though single readings can be large; an effect the other way counts as inactive or inconclusive. Potency means the concentration at half of the fitted maximal effect.

SMILES | HepG2 tox | TGFb SMAD3 inh | ATXN viability | ATXN2 expr inh | RORg inh | VP16 counter
O=C(CSC1=Nc2ccccc2C2=NC(Cc3ccccc3)C(=O)N12)Nc1ccccc1C(F)(F)F (centres undefined) | -4% | 0% | u | 1% | x | x
NC(=O)NS(=O)(=O)c1ccc(Cl)cc1 | x | x | i | 8% | x | x
COc1ccc(N2C(S)=C(C#N)C(=O)NC2c2ccc(OC)c(OC)c2)cc1 (centres undefined) | -1% | -4% | i | 8% | 11µM* | -28%
Cc1cccc(CN2C(=O)/C(=C\c3ccc(C(=O)NCCN4CCOCC4)cc3)Sc3ccccc32)c1 | -9% | u | i | u | -44% | -15%
COCCn1c(N)c(C#N)c2nc3ccccc3nc21 | 7% | u | x | -24% | 3% | 0%
COc1ccc(/C=N\NC(=O)C2CCCC2)cc1Br | -15% | -4% | i | 33% | -17% | -6%
CCN1CCN(Cc2ccc(NC(=O)c3cc(NC(=O)c4cc(C)on4)cc(OC)c3)cc2C(F)(F)F)CC1 | -37% | u | u | u | u | -23%
O=C(O)c1cccc(N2C(=O)CSC2=S)c1 | -10% | -8% | i | 4% | -42% | 5%
O=C(C#Cc1ccccc1)c1cccc([N+](=O)[O-])c1 | -29% | u | x | 22µM* | 5.6µM* | 6.3µM*
O=C(NC(=S)Nc1ccc(Oc2ccc(Cl)cc2)cc1)c1ccccc1 | -25% | -18% | i | -8% | 3.5µM* | 7.9µM*
Cc1ccc(-n2c(-c3nn(C)cc3Cl)n[nH]c2=S)cc1 | -7% | 7% | i | -11% | u | -19%
Cc1cccc(CCNC(=O)c2cccc(N3CCCC3=O)c2)c1 | 0% | -1% | i | x | 10µM* | -15%
Cc1nc(S/C(=C/c2ccc(-c3cccc(Cl)c3)o2)C(=O)O)n[nH]1 | -16% | 143% | i | 2% | 1.3µM* | 3.5µM*
COc1ccc(Oc2nc(-c3ccccn3)ncc2OC)cc1 | -2% | 0% | i | -17% | 7.1µM* | -20%
CCN(CC)CCCn1c(=S)[nH]c2ncccc2c1=O | 3% | -7% | i | -4% | -7% | -3%
Clc1ccc2ccc3cccnc3c2n1 | -49% | -30% | i | x | 13µM* | u
O=C(NC(=S)Nc1cccc(NC(=S)NC(=O)c2ccco2)n1)c1ccco1 | 0% | u | i | -13% | 0.089µM* | 0.79µM*
Cc1ccc2c(=O)cc(C(=O)N(Cc3ccc(C(C)(C)C)cc3)C3CCS(=O)(=O)C3)oc2c1 (centres undefined) | 0% | u | u | -32% | x | x
Cc1cc(/C=N/NC(=O)Cn2c3ccccc3c(=O)c3ccccc32)c(C)n1-c1ccc(Cl)cc1 | -14% | -2% | x | -5% | -17% | 0%
CC(C)N1CCN(C(=O)c2ccc([N+](=O)[O-])cc2)CC1 | 11µM* | -19% | i | x | x | x
Cc1nn(Cc2n[nH]c(=S)n2Cc2ccccc2)c(C)c1Cl | -13% | 18% | i | 3% | 5.6µM* | 20µM*
COc1ccccc1NCC(=O)N/N=C/c1cccnc1 | 5% | 5% | i | 5% | 16% | -9%
O=C(O)Cn1cnnn1 | x | x | i | 3% | x | x
CCOC(=O)N1CCN(C(=S)NC(=O)c2nn(C)cc2Br)CC1 | -11% | 8% | i | 2% | 18µM* | u
C=CCn1c(C(C)C)nc2ccccc21 | 0% | 10% | i | 3% | 11µM* | -5%[10 µM]
SMILES | HepG2 tox | TGFb SMAD3 inh | ATXN viability | ATXN2 expr inh | RORg inh | VP16 counter
CN(C)c1ccc(/C=C/c2ccnc3ccccc23)c(F)c1 | -51% | u | x | x | x | x
COC(=O)c1ccc(N2CCOCC2)c(NC(=O)Nc2cccc(OC)c2)c1 | -10% | -10% | u | 32µM* | -22% | -7%
CN(c1ccc(F)cc1)S(=O)(=O)N1CCCC(C(=O)NCc2ccccc2Cl)C1 (centres undefined) | -25% | 11µM* | x | x | x | x
CCn1cc2nc(SCc3cc(C)ccc3C)n(Cc3ccc(C)cc3)c(=O)c2n1 | -10% | -26% | i | -1% | x | x
O=C(O)CCC(=O)Nc1ccc(N2CCCCCC2)cc1 | -7% | 12% | i | -11% | 2.5µM* | -25%
Cc1nc(NCc2ccccc2)c2nc(-c3ccccc3)n(C(C)CN(C)C)c2n1 (centres undefined) | x | x | x | x | 11µM* | 18%
COc1ccc(C2CC(c3ccc(Cl)cc3)Nc3nc(NC(=O)c4ccco4)nn32)cc1 (centres undefined) | 9% | u | i | -20% | 0.71µM* | 0.16µM*
O=C(N/N=C/c1c(O)n(-c2ccccc2Cl)c(=O)c2ccccc12)c1cccnc1 | -6% | -11% | x | 2%[11.3 µM] | 13µM* | -7%
COc1ccccc1-c1ccnc(-n2ncc(C(=O)N(C)C(C)c3ccon3)c2C2CC2)n1 (centres undefined) | x | x | i | x | x | x
COc1cccc(/C=C2\SC(=S)N(CCCC(=O)NC3=NCCS3)C2=O)c1 | 1% | -1% | i | u | 0.56µM* | 0.71µM*
Cc1ccc(-c2ccc(/C=N/c3ncn[nH]3)o2)cc1Cl | -21% | u | i | 16µM* | 15% | u
CN1CCN(c2ncc3nc(-c4ccccc4)c(=O)n(C4CC4)c3n2)CC1 | x | x | x | x | -6% | 4%
CCCc1cc(-c2[nH]ncc2-c2ccc3c(c2)OCCCO3)c(O)cc1O | -60% | u | u | u | u | u
Cc1ccsc1-c1n[nH]c(=S)n1CC(C)C | -84% | 0% | i | -8% | 2.8µM* | 6.3µM*
CSc1nn(Cc2ccc(F)cc2)c(N)c1S(=O)(=O)c1ccc(Cl)cc1 | 14µM* | 10µM* | u | u | x | x
Cc1cc2c(c(-c3ccc4nc(C)ccc4c3)c1)OC(CNC(=O)Cc1ccn(C)c1)C2 (centres undefined) | x | x | i | x | x | x
COc1cccc(/C=N/Nc2ncnc3scc(-c4ccccc4)c23)c1O | -3% | u | i | 1.1µM* | 2.8µM* | 13µM*

Screens deposited in PubChem by National Center for Advancing Translational Sciences (NCATS).
